Records with an inconclusive call do not appear. Activity calls are given as the source filed them. The calls were made as follows: active = hit-call score of the fitted dose curve at least 0.9, where 1 is the maximum; inconclusive = response in the unintended direction; inactive = score below 0.9.

Chain of Estrogen receptor (Homo sapiens) (P03372 whole entry, looked up, the tested form may be a part): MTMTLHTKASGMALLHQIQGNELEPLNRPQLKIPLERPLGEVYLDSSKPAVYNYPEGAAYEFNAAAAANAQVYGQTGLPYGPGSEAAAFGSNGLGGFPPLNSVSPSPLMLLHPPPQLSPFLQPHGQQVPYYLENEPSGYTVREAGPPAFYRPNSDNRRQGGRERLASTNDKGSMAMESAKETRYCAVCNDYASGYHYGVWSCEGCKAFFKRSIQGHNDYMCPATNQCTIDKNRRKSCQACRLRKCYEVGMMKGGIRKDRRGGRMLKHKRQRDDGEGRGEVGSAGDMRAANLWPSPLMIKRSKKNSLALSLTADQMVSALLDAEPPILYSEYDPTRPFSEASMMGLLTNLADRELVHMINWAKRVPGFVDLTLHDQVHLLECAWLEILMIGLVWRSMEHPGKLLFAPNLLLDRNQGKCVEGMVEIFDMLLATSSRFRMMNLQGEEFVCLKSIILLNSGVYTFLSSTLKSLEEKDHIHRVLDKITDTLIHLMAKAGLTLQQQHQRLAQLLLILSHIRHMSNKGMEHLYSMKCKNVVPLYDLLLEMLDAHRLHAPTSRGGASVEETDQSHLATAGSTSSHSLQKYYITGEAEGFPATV
Chain of Androgen Receptor/SRC-1 Co-activator, AR (gene 367) (P10275 whole entry, looked up, the tested form may be a part): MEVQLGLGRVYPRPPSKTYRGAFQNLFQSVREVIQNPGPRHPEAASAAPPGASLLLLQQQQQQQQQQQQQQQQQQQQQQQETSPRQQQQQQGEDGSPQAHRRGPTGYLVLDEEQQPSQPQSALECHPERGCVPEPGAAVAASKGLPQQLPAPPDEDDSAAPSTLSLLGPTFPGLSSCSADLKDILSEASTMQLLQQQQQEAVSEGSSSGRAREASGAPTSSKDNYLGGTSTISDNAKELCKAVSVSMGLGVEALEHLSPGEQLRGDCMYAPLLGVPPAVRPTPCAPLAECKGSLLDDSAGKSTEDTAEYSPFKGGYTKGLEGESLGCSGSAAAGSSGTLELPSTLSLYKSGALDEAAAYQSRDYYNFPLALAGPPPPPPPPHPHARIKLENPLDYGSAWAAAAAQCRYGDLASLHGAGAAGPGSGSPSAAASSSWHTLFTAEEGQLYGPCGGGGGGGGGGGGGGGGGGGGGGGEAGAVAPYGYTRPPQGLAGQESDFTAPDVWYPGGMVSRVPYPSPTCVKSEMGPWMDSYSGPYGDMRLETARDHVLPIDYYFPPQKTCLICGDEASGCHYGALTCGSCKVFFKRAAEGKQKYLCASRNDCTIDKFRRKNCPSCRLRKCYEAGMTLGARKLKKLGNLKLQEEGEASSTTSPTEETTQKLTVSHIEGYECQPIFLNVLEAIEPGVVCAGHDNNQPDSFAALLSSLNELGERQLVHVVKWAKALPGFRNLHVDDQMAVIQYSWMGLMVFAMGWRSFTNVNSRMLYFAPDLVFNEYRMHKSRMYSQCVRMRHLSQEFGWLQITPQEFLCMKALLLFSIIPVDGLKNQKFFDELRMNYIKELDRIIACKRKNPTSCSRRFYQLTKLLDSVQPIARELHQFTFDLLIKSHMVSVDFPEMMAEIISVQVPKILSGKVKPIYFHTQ

The target of the first assay is Estrogen receptor (Homo sapiens) (UniProt P03372). As to the kind of experiment: OT_ER_ERaERa_0480: Odyssey Thera (OT) 8-hour HEK293T Protein-Complementation Assay for Estrogen Receptor-alpha/-alpha Homodimer (AID 2283351).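 Also: rise in fluorescence from reassembled reporter fragments on ERα LBD homodimer in nucleus or whole cell.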 An outline of the steps:
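HEK293T cells stably expressing the human ERα ligand-binding domain (aa 310-547) as a homodimer PCA were dosed with compound for 8 h. Gain of fluorescence intensity versus DMSO vehicle was read by laser scanning cytometry.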
For `CCCCNC(=S)NCCCC`, the molecule was called inactive.

On to `Oc1ccccc1Cc1ccccc1O`, for which the outcome was inactive.

In the case of `CC1(C)[C@@H]2CC[C@@]1(C)C(=O)C2`, the molecule was called inactive.

As for `CC1=CCC2CC1C2(C)C` (centres undefined), the result was inactive.

Another assay deals with T1, Estrogen receptor (Homo sapiens) + Estrogen receptor beta (Homo sapiens) (UniProt P03372+Q92731). As to the kind of experiment: OT_ER_ERaERb_0480: Odyssey Thera (OT) 8-hour HEK293T Protein-Complementation Assay for Estrogen Receptor-alpha/-beta Heterodimer (AID 2283352). The essentials: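 HEK293T protein-fragment complementation assay of ER-alpha/ER-beta LBD heterodimerisation, read 8 h after dosing. Mean nuclear/cytoplasmic fluorescence intensity measured by laser scanning cytometry; gain of signal fitted relative to DMSO.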
T1 sequence (P03372 whole entry, looked up, the tested form may be a part): as the sequence (P03372 whole entry, looked up, the tested form may be a part) above
T1 sequence (Q92731 whole entry, looked up, the tested form may be a part): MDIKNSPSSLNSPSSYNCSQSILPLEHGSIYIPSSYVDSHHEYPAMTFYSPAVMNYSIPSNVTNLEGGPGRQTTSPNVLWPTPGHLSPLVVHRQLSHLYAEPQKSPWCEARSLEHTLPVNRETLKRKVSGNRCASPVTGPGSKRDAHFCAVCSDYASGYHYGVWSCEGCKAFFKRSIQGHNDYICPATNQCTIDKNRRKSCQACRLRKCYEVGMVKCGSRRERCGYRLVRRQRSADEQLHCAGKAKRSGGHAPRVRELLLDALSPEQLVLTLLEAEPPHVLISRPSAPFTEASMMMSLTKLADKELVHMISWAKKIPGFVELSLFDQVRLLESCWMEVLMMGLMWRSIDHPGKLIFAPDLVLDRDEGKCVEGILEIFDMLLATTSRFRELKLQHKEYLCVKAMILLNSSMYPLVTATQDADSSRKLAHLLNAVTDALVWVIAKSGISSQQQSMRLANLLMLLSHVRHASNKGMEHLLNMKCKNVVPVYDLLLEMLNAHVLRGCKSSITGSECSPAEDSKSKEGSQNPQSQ
Take `CC(C)(C)C1CCC(=O)CC1`: the outcome was inactive.

Take `CCCCCC(=O)OCC`: the outcome was inactive.

Regarding `CCCCC(C=O)CC` (centres undefined), the outcome was inactive.

Turning to `O=C(O)c1ccc2c(c1)C(=O)OC2=O`, the result was inactive.

On to `CCCC(CC)c1ccccc1` (centres undefined), for which the result was inactive.

For `CCCCC(CC)COS(=O)(=O)O` (centres undefined), the outcome was inactive.

In the case of `NC(=O)Nc1ccccc1`, the result was inactive.

`C=CCOC(=O)c1ccc(C(=O)OCC=C)c(C(=O)OCC=C)c1`: the outcome was inactive.

For the molecule `c1ccc(Nc2cccc3ccccc23)cc1`, the AC50 was 24.8 µM (active).

In the case of `Nc1ccc(C(=O)O)cc1`, the result was inactive.

As for `CC(C)c1cc(C(C)C)cc(C(C)C)c1`, the outcome was inactive.

With `C1CNCCN1`, the outcome was inactive.

On to `Cc1ccc(C)c(OCCCC(C)(C)C(=O)O)c1`, for which the outcome was inactive.

For the molecule `CCCCCCCCCCCCc1ccc(O)cc1`, the AC50 is 1.86 µM (active).

As to `CCCCCCCCCC(C)=O`, the result was inactive.

As for `CCCCC(=O)O`, the outcome was inactive.

With `CCOC(=O)c1ccc(C)cc1`, the outcome was inactive.

In the case of `CCCCNC(=S)NCCCC`, the outcome was inactive.

For the molecule `Oc1ccccc1Cc1ccccc1O`, the AC50 is 23.4 µM (active).

Regarding `CC1(C)[C@@H]2CC[C@@]1(C)C(=O)C2`, the result was inactive.

With `CC1=CCC2CC1C2(C)C` (centres undefined), the result was inactive.

Another assay has as its target Androgen Receptor/SRC-1 Co-activator, AR (gene 367) (UniProt P10275). As to the kind of experiment: OT_AR_ARSRC1_0960: Odyssey Thera (OT) 16-hour HEK293T Protein-Complementation Assay for Androgen Receptor/SRC-1 Co-activator (AID 2283353).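 Also: actives raise the signal above DMSO so potency reflects increased AR and SRC-1 complex.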 An outline of the steps:
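HEK293T cells stably expressing AR and SRC-1 fused to split Venus YFP fragments via (Gly4Ser)2 linkers were dosed for 16 h. Nuclear/cytoplasmic fluorescence ratio at 488 nm, ≥400 cells per image, fitted for gain of signal versus DMSO.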
Take `CN(C)Cc1cc(CN(C)C)c(O)c(CN(C)C)c1`: the outcome was inactive.

On to `O=C(O)c1ccc2c(c1)C(=O)OC2=O`, for which the outcome was inactive.

Take `CCCCC(CC)COC(=O)/C=C/c1ccc(OC)cc1` (centres undefined): the AC50 is 50 µM (active).

With `Cc1ccc(C)c(OCCCC(C)(C)C(=O)O)c1`, the result was inactive.

For the molecule `CCCCCCCCCC(C)=O`, the outcome was inactive.

`CCCCCC[C@@H](O)C/C=C\CCCCCCCC(=O)OCC(O)CO` (some centres undefined): the outcome was inactive.

The target is the same in a further assay. As to the kind of experiment: OT_AR_ARSRC1_0480: Odyssey Thera (OT) 8-hour HEK293T Protein-Complementation Assay for Androgen Receptor/SRC-1 Co-activator (AID 2283354).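 Also: hits raise the complementation signal above DMSO so AC50 marks enhancers.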 The essentials:
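Measures AR/SRC-1 binding by Venus YFP fragment complementation in HEK293T stable lines at 8 h post-dose. Imaging quantifies the 488nm nucleus/cytoplasm ratio in ≥400 cells; DMSO defines baseline.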
On to `CN(C)Cc1cc(CN(C)C)c(O)c(CN(C)C)c1`, for which the molecule was classed as inactive.

In the case of `CCCCC(CC)COC(=O)/C=C/c1ccc(OC)cc1` (centres undefined), the result was inactive.

As for `Cc1ccc(C)c(OCCCC(C)(C)C(=O)O)c1`, the molecule was classed as inactive.

As for `CCCCCCCCCC(C)=O`, the outcome was inactive.

Another assay addresses T1, Estrogen receptor (Homo sapiens) + Estrogen receptor beta (Homo sapiens). As to the kind of experiment: OT_ER_ERaERb_1440: Odyssey Thera (OT) 24-hour HEK293T Protein-Complementation Assay for Estrogen Receptor-alpha/-beta Homodimer (AID 2283356).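 Also: heteromer of ER alpha and ER beta binding domains; hits raise reporter fluorescence and both agonists and antagonists give an increase.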 The essentials:
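HEK293T stably expressing a PCA of ER alpha LBD (aa 310-547) and ER beta LBD (aa 263-489). After 24 h compound exposure, mean fluorescence intensity in nucleus (agonists) or nucleus and cytoplasm (antagonists) measured by laser scanning cytometry versus vehicle.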
On to `CC(C)(C)C1CCC(=O)CC1`, for which the result was inactive.

Take `CCCCCC(=O)OCC`: the outcome was inactive.

With `CCCCC(C=O)CC` (centres undefined), the result was inactive.

Regarding `O=C(O)c1ccc2c(c1)C(=O)OC2=O`, the result was inactive.

With `CCCC(CC)c1ccccc1` (centres undefined), the outcome was inactive.

As to `CCCCC(CC)COS(=O)(=O)O` (centres undefined), the result was inactive.

As to `NC(=O)Nc1ccccc1`, the outcome was inactive.

With `C=CCOC(=O)c1ccc(C(=O)OCC=C)c(C(=O)OCC=C)c1`, the outcome was inactive.

Regarding `c1ccc(Nc2cccc3ccccc23)cc1`, the AC50 was 47.1 µM (active).

As for `Nc1ccc(C(=O)O)cc1`, the outcome was inactive.

Regarding `O=C(Nc1ccccc1)c1cc(Cl)ccc1O`, the AC50 is 31 µM (active).

For the molecule `CC(C)c1cc(C(C)C)cc(C(C)C)c1`, the result was inactive.

`C1CNCCN1`: the outcome was inactive.

As to `O=S(=O)(O)c1ccc(N=Nc2c(O)ccc3ccccc23)cc1`, the outcome was inactive.

Turning to `Cc1ccc(C)c(OCCCC(C)(C)C(=O)O)c1`, the result was inactive.

In the case of `CCCCCCCCCCCCc1ccc(O)cc1`, the AC50 was 1.14 µM (active).

With `CCCC=C(C=O)CC`, the outcome was inactive.

Consider `CCCCCCCCCC(C)=O`, for which the outcome was inactive.

With `CCCCC(=O)O`, the outcome was inactive.

As to `CCOC(=O)c1ccc(C)cc1`, the outcome was inactive.

Turning to `CCCCNC(=S)NCCCC`, the outcome was inactive.

Consider `Oc1ccccc1Cc1ccccc1O`, for which the AC50 was 53.4 µM (active).

As to `CC1(C)[C@@H]2CC[C@@]1(C)C(=O)C2`, the outcome was inactive.

Take `CC1=CCC2CC1C2(C)C` (centres undefined): the outcome was inactive.
